Results from PubChem BioAssay (NCI).
Compounds without any hit were thinned out: in the full panel of roughly 83,000, 20% have a hit.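 Interpretation: 100, growth as untreated; towards 0, rising growth inhibition; 0, no net growth; 0 to -100, cell death. Compounds scoring below 10 were considered active.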 Active and inactive are the calls of the source.

Assays:
Test in all cases: NCI-60 one-dose screen, 48 h (100 = growth as untreated, 0 = no growth, -100 = all killed)
Settings in all cases: 10 µM unless noted
NCI-H23 lung = tested on: NCI-H23 lung
NCI-H226 lung = tested on: NCI-H226 lung
NCI-H322M lung = tested on: NCI-H322M lung
HOP-62 NSCLC = tested on: HOP-62 NSCLC
NCI-H460 lung = tested on: NCI-H460 lung
HOP-92 NSCLC = tested on: HOP-92 NSCLC
NCI-H522 lung = tested on: NCI-H522 lung
A549/ATCC NSCLC = tested on: A549/ATCC NSCLC
786-0 renal = tested on: 786-0 renal
COLO 205 colon = tested on: COLO 205 colon
DU-145 prostate = tested on: DU-145 prostate
K-562 leukemia = tested on: K-562 leukemia
MALME-3M melanoma = tested on: MALME-3M melanoma
MDA-MB-231 breast = tested on: MDA-MB-231 breast
RXF 393 renal = tested on: RXF 393 renal
SF-268 CNS = tested on: SF-268 CNS
SF-295 CNS = tested on: SF-295 CNS
SF-539 CNS = tested on: SF-539 CNS
UACC-257 melanoma = tested on: UACC-257 melanoma
M14 melanoma = tested on: M14 melanoma

Measured: growth

CCCN=C1NC(=O)/C(=C/c2nc(-c3ccc(OC)cc3)n3ccccc23)S1
inactive: NCI-H23 lung 77.9% | NCI-H226 lung 84.6% | NCI-H322M lung 82.5% | HOP-62 NSCLC 98.8% | NCI-H460 lung 37.4% | HOP-92 NSCLC 106% | NCI-H522 lung 88.1% | A549/ATCC NSCLC 73.3% | 786-0 renal 58.5% | COLO 205 colon 109% | DU-145 prostate 38.9% | K-562 leukemia 91.6% | MALME-3M melanoma 95.3% | MDA-MB-231 breast 55.9% | RXF 393 renal 54.6% | SF-268 CNS 76.2% | SF-295 CNS 124% | SF-539 CNS 95.4% | UACC-257 melanoma 110%

CCC1=CCC[C@@]2(C)CCC[C@@]3(C)CCCC(C)(C)[C@]1([O-])[O+]32
inactive: NCI-H23 lung 99.7% | NCI-H226 lung 102% | NCI-H322M lung 116% | HOP-62 NSCLC 104% | NCI-H460 lung 109% | HOP-92 NSCLC 87.8% | NCI-H522 lung 93.9% | A549/ATCC NSCLC 103% | 786-0 renal 97.9% | COLO 205 colon 112% | DU-145 prostate 105% | K-562 leukemia 101% | MALME-3M melanoma 107% | MDA-MB-231 breast 121% | RXF 393 renal 111% | SF-268 CNS 107% | SF-295 CNS 99.7% | SF-539 CNS 103% | UACC-257 melanoma 105%

O=[N+]([O-])c1ccc(-c2cn(-c3ccccc3)c(-c3ccccc3)n2)cc1
active: SF-295 CNS -21.1% | UACC-257 melanoma -2.3%
inactive: NCI-H23 lung 78.7% | NCI-H226 lung 95.4% | NCI-H322M lung 40.5% | HOP-62 NSCLC 62.4% | NCI-H460 lung 35.3% | HOP-92 NSCLC 81.2% | NCI-H522 lung 44.6% | A549/ATCC NSCLC 55.6% | 786-0 renal 92.5% | COLO 205 colon 101% | DU-145 prostate 109% | K-562 leukemia 62.5% | MALME-3M melanoma 141% | MDA-MB-231 breast 49.5% | RXF 393 renal 65.3% | SF-268 CNS 91.4% | SF-539 CNS 116%

CNC(=S)NNC(=O)C1CC1
inactive: NCI-H23 lung 97.9% | NCI-H226 lung 109% | NCI-H322M lung 121% | HOP-62 NSCLC 106% | NCI-H460 lung 115% | HOP-92 NSCLC 96% | NCI-H522 lung 108% | A549/ATCC NSCLC 99.2% | 786-0 renal 97.2% | COLO 205 colon 113% | DU-145 prostate 118% | K-562 leukemia 92.9% | MALME-3M melanoma 111% | MDA-MB-231 breast 114% | RXF 393 renal 117% | SF-268 CNS 109% | SF-295 CNS 115% | SF-539 CNS 104% | UACC-257 melanoma 102%

C1=Cc2ccccc2N(c2nnc(-c3ccccc3)o2)c2ccccc21
inactive: NCI-H23 lung 103% | NCI-H226 lung 81.7% | NCI-H322M lung 92.2% | HOP-62 NSCLC 99.5% | NCI-H460 lung 49.8% | HOP-92 NSCLC 84.7% | NCI-H522 lung 92.8% | A549/ATCC NSCLC 92.6% | 786-0 renal 100% | COLO 205 colon 91.3% | DU-145 prostate 105% | K-562 leukemia 67.8% | MALME-3M melanoma 109% | MDA-MB-231 breast 85.5% | RXF 393 renal 91.1% | SF-268 CNS 91.7% | SF-295 CNS 92% | SF-539 CNS 103% | UACC-257 melanoma 111%

CCOC(=O)c1c(NS(=O)(=O)c2ccc(C)cc2)sc2c1CCC1(C2)OCCO1
inactive: NCI-H23 lung 94.2% | NCI-H226 lung 85.8% | NCI-H322M lung 99.8% | HOP-62 NSCLC 90.7% | NCI-H460 lung 100% | HOP-92 NSCLC 77.1% | NCI-H522 lung 79.6% | A549/ATCC NSCLC 103% | 786-0 renal 99.3% | COLO 205 colon 115% | DU-145 prostate 114% | K-562 leukemia 89.5% | MALME-3M melanoma 114% | MDA-MB-231 breast 99.7% | RXF 393 renal 103% | SF-268 CNS 93.6% | SF-295 CNS 93.1% | SF-539 CNS 93.7% | UACC-257 melanoma 96.2% | M14 melanoma 104%

C=C1CCC[C@]2(C)CCC[C@H](C)[C@@H](OC(C)=O)[C@@H]3OC(=O)C(=C)[C@@H]3C[C@H]1O2
inactive: NCI-H23 lung 74.5% | NCI-H226 lung 78.6% | NCI-H322M lung 99% | HOP-62 NSCLC 99.9% | NCI-H460 lung 74.7% | HOP-92 NSCLC 24% | A549/ATCC NSCLC 83.3% | 786-0 renal 91.3% | COLO 205 colon 103% | DU-145 prostate 85.5% | K-562 leukemia 61.7% | MALME-3M melanoma 97.9% | MDA-MB-231 breast 70.7% | RXF 393 renal 70.1% | SF-268 CNS 88.7% | SF-295 CNS 80.2% | SF-539 CNS 88.2% | UACC-257 melanoma 74.3%
active: NCI-H522 lung -6.33%

Cc1nn(-c2ccc(Cl)cc2)c2ncnc(N/N=C/c3cccc([N+](=O)[O-])c3)c12
inactive: NCI-H23 lung 94.3% | NCI-H226 lung 104% | NCI-H322M lung 96.4% | HOP-62 NSCLC 107% | NCI-H460 lung 77.8% | HOP-92 NSCLC 20.4% | NCI-H522 lung 103% | A549/ATCC NSCLC 104% | 786-0 renal 96.4% | COLO 205 colon 95.3% | DU-145 prostate 68.7% | K-562 leukemia 17.4% | MALME-3M melanoma 97.2% | MDA-MB-231 breast 102% | RXF 393 renal 110% | SF-268 CNS 58% | SF-295 CNS 101% | SF-539 CNS 106% | UACC-257 melanoma 103%
